# Measured values from PubChem BioAssay AID651642 (Sanford-Burnham Center for Chemical Genomics, 2012).
# The source made the active and inactive calls.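 How the source made its calls: active means average half-effect concentration of 10 µM or less in every one of the four cell panels; inactive means the rest.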
# Tested on: H9c2
# Test: protection of cardiomyocytes from stress damage, SAR follow-up, cell-based, panel, H9c2 and HL-1, H2O2, 2-deoxyglucose, ATP luminescence (AID 651642)
# Conditions: H9c2/HL-1 cardiomyocyte H2O2 oxidative damage, mean of runs, with H2O2
row,Compound,outcome
1,CCOC(=O)c1cccc(NC(=O)c2cc(-c3cc(OC)c(OC)c(OC)c3)nc3ccc(Cl)cc23)c1,inactive
2,CCOC(=O)c1cccc(NC(=O)CNC(=O)c2cc(-c3cc(OC)c(OC)c(OC)c3)nc3ccc(OC)cc23)c1,active
3,COc1cc(-c2cc(C(=O)NCC(=O)Nc3ccc(C(C)=O)cc3)c3ccccc3n2)cc(OC)c1OC,inactive
4,COc1cc(-c2cc(C(=O)Nc3cccc(C(C)=O)c3)c3ccc(Cl)cc3n2)cc(OC)c1OC,inactive
5,COc1cc(-c2cc(C(=O)Nc3cccc(C(C)=O)c3)c3cc(Br)ccc3n2)cc(OC)c1OC,inactive
6,COc1cc(-c2cc(C(=O)NCC(=O)Nc3cccc(C(C)=O)c3)c3ccccc3n2)cc(OC)c1OC,active
7,CCOC(=O)c1ccccc1NC(=O)c1cc(-c2cc(OC)c(OC)c(OC)c2)nc2ccccc12,inactive
8,COc1ccccc1CN1C(=O)c2ccccc2N2C(=O)c3c(ccc(OC)c3OC)C12 (configuration not stated),inactive
9,CCOC(=O)c1ccc(NC(=O)c2cc(-c3cc(OC)c(OC)c(OC)c3)nc3ccccc23)cc1,inactive
10,COc1cc(-c2cc(C(=O)Nc3cccc(C(=O)Nc4ccccc4)c3)c3ccccc3n2)cc(OC)c1OC,active
11,COC(=O)CNC(=O)c1cccc(NC(=O)c2cc(-c3cc(OC)c(OC)c(OC)c3)nc3ccccc23)c1,inactive
12,COc1ccc2c(c1OC)C(=O)N1c3ccccc3C(=O)N(Cc3cccc(Cl)c3Cl)C21 (configuration not stated),inactive
13,CCOC(=O)c1cccc(NC(=O)CNC(=O)c2cc(-c3cc(OC)c(OC)c(OC)c3)nc3ccc(F)cc23)c1,active
14,COc1cc(-c2cc(C(=O)Nc3cccc(C(C)=O)c3)c3cc(C)ccc3n2)cc(OC)c1OC,active
15,COc1cc(-c2cc(C(=O)Nc3cccc(C(=O)NCc4ccccc4)c3)c3ccccc3n2)cc(OC)c1OC,active
16,COc1cc(-c2cc(C(=O)Nc3cccc(C(=O)N(C)C)c3)c3ccccc3n2)cc(OC)c1OC,inactive

row,Compound,outcome
1,CCOC(=O)c1cccc(NC(=O)CNC(=O)c2cc(-c3cc(OC)c(OC)c(OC)c3)nc3ccccc23)c1,inactive
2,COc1ccc2c(c1OC)C(=O)N1c3ccccc3C(=O)N(Cc3ccccc3F)C21 (configuration not stated),inactive
3,COc1ccc2c(c1OC)C(=O)N1c3ccccc3C(=O)N(Cc3ccc(C)cc3)C21 (configuration not stated),inactive
4,COc1ccc2c(c1OC)C(=O)N1c3ccccc3C(=O)N(Cc3ccccc3Br)C21 (configuration not stated),inactive
5,COc1ccc2c(c1OC)C(=O)N1c3ccccc3C(=O)N(Cc3ccccc3)C21 (configuration not stated),inactive
6,COc1cc(-c2cc(C(=O)Nc3cccc(C(=O)N4CCOCC4)c3)c3ccccc3n2)cc(OC)c1OC,active
7,COC(=O)CNC(=O)c1cc(-c2cc(OC)c(OC)c(OC)c2)nc2ccccc12,inactive
8,COc1ccc2c(c1OC)C(=O)N1c3ccccc3C(=O)N(Cc3cccc(Br)c3)C21 (configuration not stated),inactive
9,CCNC(=O)c1cccc(NC(=O)c2cc(-c3cc(OC)c(OC)c(OC)c3)nc3ccccc23)c1,active
10,COc1ccc2nc(-c3cc(OC)c(OC)c(OC)c3)cc(C(=O)Nc3cccc(C(C)=O)c3)c2c1,inactive
11,COc1cccc(CNC(=O)CNC(=O)c2cc(-c3cc(OC)c(OC)c(OC)c3)nc3ccccc23)c1,active
12,CCOC(=O)c1cccc(NC(=O)CNC(=O)c2cc(-c3cc(OC)c(OC)c(OC)c3)nc3ccc(C)cc23)c1,active
13,COc1cc(-c2cc(C(=O)NCC(=O)Nc3cccc(C(C)=O)c3)c3cc(C)ccc3n2)cc(OC)c1OC,inactive
14,CCOC(=O)c1cccc(NC(=O)c2cc(-c3cc(OC)c(OC)c(OC)c3)nc3ccc(Br)cc23)c1,inactive
15,COc1cc(-c2cc(C(=O)NCC(=O)Nc3ccc(C(C)=O)cc3)c3cc(F)ccc3n2)cc(OC)c1OC,inactive
16,COc1cc(-c2cc(C(=O)Nc3cccc(C(=O)O)c3)c3ccccc3n2)cc(OC)c1OC,inactive
